Compound activity as filed in PubChem.
PV pol inh – poliovirus RNA polymerase inhibition; 0.66% of 150,000 active; % elongation, % (compound at 16.7 µg/mL); poliovirus polymerase elongation, fluorescence polarization; stronger effect = lower value; P03300; AID 588519; in the data active = % elongation below about 90%
AID504770 – growth inhibitors of E. coli YBA685 in a screen for V. cholerae RctB (chromosome II replication) inhibitors. E. coli YBA685 rctB-dependent plasmid, OD600 growth, 3 h; stronger effect = lower value. z-score (no concentration beside the values). 0.27% of 130,000 active. AID 504770; in the data active = z-score below about -2, passing the limit was not always enough
MbtI inh – blocks the Mycobacterium tuberculosis siderophore enzyme MbtI; P9WFX0; purified MbtI enzyme, fluorescence intensity read-out; inhibition, % (test concentration not listed); 0.89% of 100,000 active; AID 493033; in the data active = inhibition mostly above about 56%, no sharp cut-off; inactive = mostly below about 77%
Target sequence (P9WFX0 whole entry, looked up): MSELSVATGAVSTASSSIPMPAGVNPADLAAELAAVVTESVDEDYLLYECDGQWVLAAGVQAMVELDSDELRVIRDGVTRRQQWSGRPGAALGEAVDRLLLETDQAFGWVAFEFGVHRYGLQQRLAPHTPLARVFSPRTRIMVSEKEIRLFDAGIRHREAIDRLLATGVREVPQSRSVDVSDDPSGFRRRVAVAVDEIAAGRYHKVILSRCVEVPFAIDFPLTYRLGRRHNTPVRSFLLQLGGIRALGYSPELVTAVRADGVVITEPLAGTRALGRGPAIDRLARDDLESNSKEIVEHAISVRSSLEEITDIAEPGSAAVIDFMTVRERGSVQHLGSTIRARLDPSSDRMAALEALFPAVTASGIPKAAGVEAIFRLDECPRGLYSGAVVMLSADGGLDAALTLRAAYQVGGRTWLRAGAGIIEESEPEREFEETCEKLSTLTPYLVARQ
MenB inh – Mtb MenB enzyme inhibition. P9WNP5. MenB enzyme assay, absorbance read-out. inhibition, % (concentration not given with the values). 0.43% of 100,000 active; in the data active = inhibition above about 21%, passing the limit was not always enough
The depositor's hits bear a star; i = inactive; / = no result given; ! = a repeat was not active. Rows were chosen to be rich in hits. Some 1.4% of all compounds tested hit in one or more screens of this group.

SMILES	PV pol inh	AID504770	MbtI inh	MenB inh
O=C1C=CC(=NS(=O)(=O)c2ccc(C(=O)O)cc2)C=C1	99	-0.55	91*	13
CCOC(=O)C(C#N)=C1C2CC3CC(C2)CC1C3	/	-0.15	/	/
Clc1ccc(Cn2nnc3ccccc32)cc1Cl	104	1.3	-1	-66
CC1CN(C(C)(C)C)CCC1(O)c1ccccc1 (configuration not stated)	101	0.9	-1	34*
Cc1[nH]c(=S)[nH]c1Cc1ccccc1	/	-0.8	96*	-14
O=C(CC(SCc1ccco1)c1ccc(F)cc1)c1ccncc1 (configuration not stated)	/	-1.3	/	/
CCN(CC)CCOC(=O)c1ccc(NC(=O)c2cc3cccc(OC)c3oc2=O)cc1	90*	/	/	/
COc1cc2c(cc1OC)CN(C(=O)CCC(=O)O)CC2	106	1.3	-6	-70
S=c1[nH]c2ccccc2n1Cc1ccccc1	96	0.15	84*	-19
Nc1cc(N)c2cc(-c3ccccc3)oc2c1	87*	-0.4	117	-29
CCc1cc(=O)oc2cc(O)cc(O)c12	98	0.05	-50	47*
CC(=O)C1=C(c2ccc(Cl)c(Cl)c2)N(C(C)=O)n2cnnc2S1	86*	/	/	/
Cc1ccc(S(=O)(=O)N2CCN(Cn3nc(Nc4ccccc4F)sc3=S)CC2)cc1	102	-0.55	94*	4
C1COCCNCCOCCN1	88*	-0.6	-9	-21
Cc1nonc1NC(=O)C(C)Oc1ccc(F)cc1 (configuration not stated)	103	-0.35	-8	-16
CC(C)Nc1nc(NC(N)=O)nc(NC(C)C)n1	102	0.7	3	62*
Cc1ccc(OCCn2cc(C(=O)c3cccs3)c3ccccc32)cc1	77*	/	/	/
Cc1cc(C)c(C(=O)O)c(=O)[nH]1	106	0.6	12	-7
CC(C)(C)c1nn2cnnc2n(NC(=O)Nc2cccc(Cl)c2)c1=O	105	-3.5*	-4	-9
CC(N)=Nc1cc(-c2ccccc2)[nH]n1	/	-0.85	/	/
Cc1cc2nc(C)n(CC(=O)N(C)c3ccccc3)c2cc1C	103	-0.65	-6	-24
O=C(c1ccc2ccccc2n1)n1nc2ccccc2n1	105	-1.9	9	/
Cc1ccn(CCC(=O)O)n1	100	-0.7	-13	12
O=C(NCCO)NC12CC3CC(CC(C3)C1)C2	104	-0.85	-1	6
Cc1cccc(NC(=O)c2c(NC(=O)c3ccccc3)sc3c2CCCC3)c1	75*	/	/	/
SMILES	PV pol inh	AID504770	MbtI inh	MenB inh
CCOc1ccc(S(=O)(=O)N2CCN=C2c2ccccc2)cc1C	101	-0.7	-20	-97
CS(=O)(=O)c1nc(-c2ccc(Br)cc2)n[nH]1	100	-0.55	90*	15
O=C(O)c1c(CN2CCN(c3ccccc3)CC2)c(O)c2ccccc2c1O	86*	1.5	0	-28
Oc1c(/C=N/N2CCOCC2)cc2c3c1CCCN3CCC2	131	-0.05	-3	-23
CCOC(=O)N1CCC(NS(=O)(=O)c2ccc(Cl)s2)CC1	107	0.4	11	-15
Cc1nn(C(C)CN)c(C)c1C (configuration not stated)	101	1.9	-3	34*
COC(=O)C(C)N1C(=O)S/C(=C/c2ccc(N3CCCCCC3)o2)C1=O (configuration not stated)	75	-0.4	53*	-47
COC(=O)C1=NC=CN2CCS(=O)(=O)N=C12	/	0.2	18	-29
CN(C)C(=O)ONC(=O)Cc1ccccc1	/	-3.9*	/	/
COC(=O)/C=C/S(=O)(=O)c1ccc(NC(C)=O)cc1	104	-1.1	67*	-12
COCCNC(=O)c1cc(-c2cccnc2)nc2ccc(S(=O)(=O)N3CCCCCC3)cc12	102	0.75	-19	2
CCCCN1C(=O)/C(=C2/C(=O)N(Cc3ccccc3)c3ccccc32)SC1=S	104	-2.6	-12	/
CC(C)(C)/C(O)=C/c1nc2cc(Cl)ccc2oc1=O	102	0.65	10	28
COc1ccc(S(=O)(=O)N2CCC(NC(=O)c3ccccc3)CC2)cc1	102	1.4	0	33*
Cn1c(=O)oc2cc(S(=O)(=O)NCCN3CCC(Cc4ccccc4)CC3)ccc21	98	-0.9	4	0
CCOc1ccc(N2C(=O)CC(NCCNC(=O)c3ccc(Cl)cc3)C2=O)cc1 (configuration not stated)	102	0.85	5	27*
CC(C)N1CSC(=S)N(C(C)C)C1	64*	-4*	-8	-5
Cc1cccc2nc(=S)n(C(=O)c3ccc(F)cc3)n12	74*	-0.05	/	0
CCN(CC)N=Nc1ccc(NC(C)=O)cc1	106	-2.9	90*	10
COc1cc2c(cc1N)CCCC2	101	-0.9	1	-34
CC(C)(C)CC(C)(C)NC(=O)Nc1cccc(Cl)c1	100	0.65	-7	-43
COc1ccc(-c2csc(-n3nc(C)cc3C)n2)cc1	/	-0.45	/	/
CCOc1ccc(N2C(=O)/C(=C/c3cccs3)C(=O)N(c3ccccc3)C2=S)cc1	106	-0.55	73*	-22
CC(C)(CNc1nsc2ccccc12)N1CCOCC1	89*	-0.85	50	2
S=c1[nH]c2ccc(Cl)cc2[nH]1	103	-0.55	82*	-23
SMILES	PV pol inh	AID504770	MbtI inh	MenB inh
Cc1nc(C(F)(F)F)ccc1C(=O)Oc1ccc(OC(F)(F)F)cc1	110	-0.25	-8	-19
O=C1CSCC(=O)N1c1cccnc1	84*	-1	-12	3
CCN(CC)CCNC(=O)c1ccc2c(=O)n3nc(Nc4ccccc4OC)sc3nc2c1	65*	/	/	/
Clc1ss/c(=N\c2ccccn2)c1Cl	87*	0.3	/	-19
Cc1ccccc1Nc1nn2c(=O)c3ccc(C(=O)NCc4ccccc4)cc3nc2s1	104	/	/	/
COc1ccc(SS(=O)(=O)c2ccc(OC)c(NC(C)=O)c2)cc1NC(C)=O	102	-0.5	91*	-17
COc1ccccc1CN1CCCC1	102	1.9	3	-13
CCOCCCNc1ncnc2sccc12	83*	2.4	-11	-14
NNc1nc2ccccc2[nH]c1=S	107	-3.2*	63	i
CCCN1CCN(CCCNC(=O)c2cc3c(Cl)nc4ccccc4c3s2)CC1	67*	/	/	/
CSc1ccc(Cl)c(C(=O)OCC(N)=O)c1	101	1.8	6	/
CCS(=O)(=O)c1ccc2oc(SCC(=O)N3CC(C)OC(C)C3)nc2c1 (configuration not stated)	106	-1.1	-10	20
Cc1ccccc1NC(=O)/C=C\C(N)=O	104	0.65	99*	-8
CSC1=NCCCN1C(=O)c1ccccc1I	109	-0.55	3	-12
Cc1ccc(C(=O)NC2(O)C(=O)c3ccccc3C2=O)cc1C	/	-1.6	/	/
CCOC(=O)CC(=O)c1c[nH]c2ccccc12	112	-2.2*	/	-19
